Here are results for 40 compounds from PubChem BioAssay (EPA / NIEHS).

Activity calls are given as the source filed them. The calls were made as follows: active = hit-call score of the fitted dose curve at least 0.9, where 1 is the maximum; inconclusive = response in the unintended direction; inactive = score below 0.9.

Peroxisome proliferator-activated receptor gamma (Homo sapiens), sequence (P37231 whole entry, looked up, the tested form may be a part): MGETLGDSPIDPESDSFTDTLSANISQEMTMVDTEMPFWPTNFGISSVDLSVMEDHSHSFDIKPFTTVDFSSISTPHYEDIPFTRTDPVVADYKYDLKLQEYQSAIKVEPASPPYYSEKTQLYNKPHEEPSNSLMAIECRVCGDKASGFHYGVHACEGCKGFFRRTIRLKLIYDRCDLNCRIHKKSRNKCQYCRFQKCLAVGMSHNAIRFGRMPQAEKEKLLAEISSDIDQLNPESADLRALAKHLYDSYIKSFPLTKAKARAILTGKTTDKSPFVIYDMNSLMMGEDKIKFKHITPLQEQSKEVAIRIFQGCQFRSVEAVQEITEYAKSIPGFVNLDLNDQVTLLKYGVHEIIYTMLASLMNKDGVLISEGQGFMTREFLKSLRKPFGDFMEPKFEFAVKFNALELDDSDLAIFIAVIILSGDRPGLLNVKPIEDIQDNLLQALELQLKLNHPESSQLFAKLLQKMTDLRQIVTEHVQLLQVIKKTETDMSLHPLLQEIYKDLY

This assay has as its target Peroxisome proliferator-activated receptor gamma (Homo sapiens) (UniProt P37231). Nature of the assay: OT_PPARg_PPARgSRC1_1440: Odyssey Thera (OT) 24-hour Protein-Complementation Assay for Peroxisome Proliferator-activated Receptor Gamma/ SRC-1 Co-activator (AID 2283388).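 Also: nuclear to cytoplasmic ratio of reconstituted Venus YFP fluorescence in fixed imaged cells.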 The procedure:
OT_PPARg_PPARgSRC1_1440 is a cell-based assay that uses HEK293T, a human kidney cell line, with measurements taken at 24 hours after chemical dosing in a 384-well plate.OT_PPARg_PPARgSRC1_1440 is one of one assay component(s) measured or calculated from the OT_PPARg_PPARgSRC1_1440 assay. It is designed to make measurements of protein fragment complementation, a form of binding reporter, as detected with fluorescence intensity signals by Protein-fragment Complementation technology.Data from the assay component OT_PPARg_PPARgSRC1_1440 was analyzed into 1 assay endpoint. This assay endpoint, OT_PPARg_PPARgSRC1_1440, was analyzed in the positive analysis fitting direction relative to DMSO as the negative control and baseline of activity. Using a type of binding reporter, measures of receptor for gain-of-signal activity can be used to understand the binding at the pathway-level as they relate to the gene PPARG. Furthermore, this assay endpoint can be referred to as a primary readout, because the performed assay has only produced 1 assay endpoint. To generalize the intended target to other relatable targets, this assay endpoint is annotated to the nuclear receptor intended target family, where the subfamily is non-steroidal.
The OT PPARg/SRC-1 assay assessed receptor-chemical interactions using a rapidly maturing, intensely fluorescent mutant of YFP known as Venus, rationally dissected into two separate fragments. The fragments were obtained as follows: first, fragments coding for YFP1 and YFP2 (corresponding to amino acid residues 1-158 and 159-239 of the full length YFP, respectively) were generated by oligonucleotide synthesis (Blue Heron Biotechnology), and then PCR mutagenesis was used to generate the mutant fragments IFP1 and IFP2. Fusion constructs were transfected into HEK293T cells with a (Gly4Ser)2 linker between the PPARg/SRC-1 and YFP fragment genes to facilitate complementation when interacting proteins bring fragments into close proximity. The construct is transiently transfected in HEK293T cells 48 hours prior to treatment with test compounds. Cells are seeded into optical quality 384-well poly-D-lysine coated plates in MEM alpha medium (Invitrogen) supplemented with 10 percent FBS (Gemini Bio-Products) 1 percent penicillin and 1 percent streptomycin, and grown in 37C incubator equilibrated to 5 percent CO2. Cells are allowed to adhere for 24 hours prior to treatment with compounds of interest or controls for 24 hours. Cells are fixed in 4 percent formaldehyde and stained with Draq5 (BioStatus) to identify cells and subcellular compartment boundaries prior to signal detection. 8 Images per well were acquired on an Evotec Opera at 2 wavelengths (488 and 635nm), and the ratio of fluorescence in the nucleus relative to fluorescence in the cytoplasm (N/C Ratio) in the 488nm channel was calculated for a minimum of 350 cells per image.
`COP(=O)(NC(C)=O)SC` (stereo not given): the call was inactive.
Regarding `CCOP(=O)(OCC)Oc1cc(C)nc(C(C)C)n1`, the result was inactive.
Then `CCOP(=O)(SC(C)CC)N1CCSC1=O` (stereo not given), with “inactive”; and `CCC(=O)Nc1ccc(Cl)c(Cl)c1`, with “inactive”.
Turning to `COP(=O)(OC)C(O)C(Cl)(Cl)Cl` (stereo not given), the compound was called inactive.
The result for `CCCCN(CC)c1c([N+](=O)[O-])cc(C(F)(F)F)cc1[N+](=O)[O-]` reads “inactive”.
Turning to `CCc1cccc(CC)c1N(COC)C(=O)CCl`, the compound was called inactive.
For `CCCCOC(=O)[C@@H](C)Oc1ccc(Oc2ccc(C#N)cc2F)cc1`, the outcome was inactive.
For the compound `CN(C)NC(=O)CCC(=O)O`, the call was inactive.
For `CCNc1nc(Cl)nc(NC(C)(C)C#N)n1`, the result was inactive.
With `CSC1=N[C@@](C)(c2ccccc2)C(=O)N1Nc1ccccc1`, the compound was called inactive.
`CC(COc1ccc(Oc2ccccc2)cc1)Oc1ccccn1` (stereo not given): the call was inactive.
For `CNC(=O)ON=C(SC)C(=O)N(C)C`, the compound was called inactive.
The result for `CCOC(=O)CC(SP(=O)(OC)OC)C(=O)OCC` (stereo not given) reads “inactive”; that for `O=[N+]([O-])c1cc(C(F)(F)F)c(Cl)c([N+](=O)[O-])c1Nc1ncc(C(F)(F)F)cc1Cl`, “inactive”; that for `COP(=O)(OC)OC(Br)C(Cl)(Cl)Br` (stereo not given), “inactive”.
For `CC(Oc1cccc(Cl)c1)C(=O)O` (stereo not given), the result was inactive.
In the case of `CCCCSP(=O)(SCCCC)SCCCC`, the compound was classed as inactive.
As to `Cc1ccn2nc(S(=O)(=O)Nc3c(F)cccc3F)nc2n1`, the result was inactive.
The result for `CCCSP(=O)(OCC)SCCC` reads “inactive”; that for `O=C(O)c1cc(Oc2ccc(C(F)(F)F)cc2Cl)ccc1[N+](=O)[O-]`, “inactive”.
Take `COc1cc(OC)nc(Sc2cccc(Cl)c2C(=O)O)n1`: the compound was classed as inactive.
The result for `CC[C@H](C)[C@H]1O[C@]2(C=C[C@@H]1C)C[C@@H]1C[C@@H](C/C=C(\C)[C@@H](O[C@H]3C[C@H](OC)[C@@H](O[C@H]4C[C@H](OC)[C@@H](NC)[C@H](C)O4)[C@H](C)O3)[C@@H](C)/C=C/C=C3\CO[C@@H]4[C@H](O)C(C)=C[C@@H](C(=O)O1)[C@]34O)O2` reads “inactive”; that for `CC(=NC#N)N(C)Cc1ccc(Cl)nc1`, “inactive”.
Then `COP(=O)(OC)SCn1c(=O)oc2cc(Cl)cnc21`, with “inactive”; and `CCOP(=S)(OCC)SCCSCC`, with “inactive”; and `CNC(=O)ON=C(C)SC`, with “inactive”.
`COc1cccc(C(=O)NN(C(=O)c2cc(C)cc(C)c2)C(C)(C)C)c1C`: the call was inactive.
In the case of `N#CSCSC#N`, the call was inactive.
Consider `CNc1cnn(-c2cccc(C(F)(F)F)c2)c(=O)c1Cl`, for which the call was inactive.
Consider `CCc1cnc(C2=NC(C)(C(C)C)C(=O)N2)c(C(=O)O)c1` (stereo not given), for which the outcome was inactive.
The result for `CC(C)=CC1C(C(=O)OCN2C(=O)C3=C(CCCC3)C2=O)C1(C)C` (stereo not given) reads “inactive”.
The result for `CC(C)[C@H](C(=O)O[C@H](C#N)c1cccc(Oc2ccccc2)c1)c1ccc(Cl)cc1` reads “inactive”; that for `CON=C(C(=O)OC)c1ccccc1CON=C(C)c1cccc(C(F)(F)F)c1`, “inactive”; that for `C[Si](Cn1cncn1)(c1ccc(F)cc1)c1ccc(F)cc1`, “inactive”.
Consider `Cc1nn(-c2cc(NS(C)(=O)=O)c(Cl)cc2Cl)c(=O)n1C(F)F`, for which the result was inactive.
The result for `COc1ccc(C(=CC(=O)N2CCOCC2)c2ccc(Cl)cc2)cc1OC` reads “inactive”; that for `CCCCOC(=O)c1ccccc1C(=O)O`, “inactive”.
Turning to `CN(C)C(=O)Nc1cccc(C(F)(F)F)c1`, the call was inactive.
Then `CC1(C(=O)Nc2ccc(O)c(Cl)c2Cl)CCCCC1`, with “inactive”.
